PubChem BioAssay (NCI)
The panel holds about 83,000 compounds, 20% with a hit somewhere; the sample as a whole holds those more often.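 Compound tested at a single concentration for 48 hours in 96-well plates; a percent growth value below 10 was scored as active.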 A number with no mark means an inactive call. The source made the active and inactive calls.

Each compound was assayed on OVCAR-8 ovarian (assay: NCI-60 one-dose screen, 48 h (100 = growth as untreated, 0 = no growth, -100 = all killed)). Conditions: 10 µM unless noted.

| SMILES | growth |
| --- | --- |
| COCCOc1cc2ncnc(N3CCN(c4ncc(S(=O)(=O)N5CCCCC5)cn4)CC3)c2cc1OCCOC | 97% |
| COC(=O)[C@]1(C)CCC[C@]2(C)[C@H]3C[C@H]4C(C(C)C)=C[C@]3(CC[C@H]21)[C@@H]1C(=O)CC[C@H](OCCC#N)[C@@H]14 | 99.2% |
| O=C(O)CCN1C(=O)/C(=C/C(Cl)=C/c2ccccc2)SC1=S | 22.8% |
| O=C(/C=C/c1cccc(Cl)c1)c1ccc(Nc2nc(Nc3ccc(F)cc3)nc(Nc3ccc(Cl)cc3)n2)cc1 | 92.8% |
| CC(C)(Sc1cc(C(C)(C)C)c(O)c(C(C)(C)C)c1)Sc1cc(C(C)(C)C)c(OC(=O)CCCC(=O)O)c(C(C)(C)C)c1 | 56.7% |
| Fc1cc2c(cc1Cl)N(c1ncnc3ccc(-c4ccc5n[nH]nc5c4)cc13)CC2 | 85.6% |
| CCSC(SCC)c1ccc(Cl)cc1 | 107% |
| O=C(Nc1nc2ccc(C(=O)N3CCN(/C=C/c4ccccc4)CC3)cc2s1)c1ccc(NCCc2ccccc2)c([N+](=O)[O-])c1 | 68.4% |
| O=S(=O)(Nc1cc(F)cc(Cl)c1)c1ccc(-c2cnc(C3CC3)o2)cc1 | 39.8% |
| COC(=O)c1c(C)nc(C)c2c1C(=O)C(Br)=C(NCc1ccccc1)C2=O | 4.6% (active) |
| COc1cc2c(c(OC)c1OC)CCC(c1cccc(C(=O)Nc3ccc(C#N)cc3)c1)O2 (stereo unspecified) | 28.5% |
| O=C1c2ccccc2-c2c1c1c(=O)[nH]c3ccccc3c1n2Cc1ccccc1 | 63.2% |
| O=C1c2c(c3c4ccccc4[nH]c3c3ccc4ccccc4c23)C(=O)N1CCN1CCNCC1 | 34.5% |
| CC(C)=CCCC(C)c1ccc(C)c2c1OCN(CCCCCO)C2 (stereo unspecified) | 90.1% |
| COc1ccc(/C=N/NC(=O)c2ccc(-n3cc(-c4ccccc4)nn3)cc2)cc1OC | 99% |
| CCN(CC)S(=O)(=O)c1ccc(S(=O)(=O)N2CCC[C@@H](C(=O)N3CCN(c4nc(C(C)C)no4)CC3)C2)cc1 | 61.3% |
| Cc1cc(N2CCN(CC(=O)Nc3ccc4c(ccn4C)c3)CC2)nc(N2CCCCCC2)n1 | 83.3% |
| COc1ccc(Nc2ncc(Br)c(NCCCNC(=O)c3cccs3)n2)cc1 | 32.7% |

| SMILES | growth |
| --- | --- |
| NC(=O)C(=O)c1ccccc1NC=O | 95.4% |
| N#Cc1ccc2c(c1)C(=O)c1c-2n(CCCN)c(=O)c2cc([N+](=O)[O-])ccc12 | -71.6% (active) |
| c1ccc(Cn2cc3c(c2)-c2oncc2CC3)cc1 | 36.4% |
| O=C(CSC(=S)n1cnnc1)NC(=O)c1ccccc1 | 115% |
| O=C1/C(=C\c2ccc3nccnc3c2)SC(=S)N1CCc1ccc(O)cc1 | 98.4% |
| COc1c(B(O)O)cccc1-c1nc2c(F)cc3[nH]ncc3c2c2c1CCCC2 | 15.1% |
| COc1c(B(O)O)cccc1-c1cc(C)c2c(ccc3[nH]ncc32)n1 | 64.1% |
| CSc1nnc(-c2cc3c([nH]c4ccccc43)c(-c3cccc(O)c3)n2)n1-c1ccccc1 | 47.1% |
| C=C1C(=O)O[C@H]2[C@H]1CC/C(Cn1cc(-c3ccccc3)nn1)=C\CC[C@@]1(C)O[C@@H]21 | 5.7% (active) |
| C=C(CBr)[C@@H]1CC[C@]2(C(=O)O)CC[C@]3(C)[C@H](CC[C@@H]4[C@@]5(C)CCC(=O)C(C)(C)[C@@H]5CC[C@]43C)[C@@H]12 | 84.2% |
| CCNCCNc1cc(C2CCCCC2)c(C#N)c2nc3ccccc3n12 | 26.2% |
| COc1cc2c(c(OC)c1OC)CCC(c1cccc(C(=O)Nc3cccc(Cl)c3)c1)O2 (stereo unspecified) | 75.1% |
| CCCCCCCC[C@@H]1N[C@@H](C(=O)OC)Cc2c1[nH]c1ccccc21 | 98.6% |
| CC(=O)Oc1ccc(/C(=C(\C)c2ccc(Cl)cc2)c2ccc(OCCN3CCCCC3)cc2)cc1 | 57.1% |
| COc1ccc2cc1Oc1ccc(cc1)C[C@H]1c3c(cc4c(c3Oc3cc5c(cc3OC)CCN(C)[C@@H]5C2)OCO4)CCN1C | 43.9% |
| CC(=O)c1c(C)nc2ccccc2c1/C=C/c1ccc(F)cc1 | 92.9% |
| CN(/C(N)=N/N=C/c1c2ccccc2cc2ccccc12)C1CCCCC1 | 56.3% |
| CCOC(=O)n1ccn(C)c1=S | 105% |
